The results in this text go back to article PMC4552634, “A New Set of Chemical Starting Points with Plasmodium falciparum Transmission-Blocking Potential for Antimalarial Drug Discovery” (PLoS ONE, 2015).

Structures are written as SMILES. About 3,200 (25%) of roughly 13,000 compounds showed an effect of 50% or more. The list shows a part of the results.

For the experiment, the system named is P. falciparum stage V gametocytes. Also on record: BacTiter-Glo ATP luminescence viability of purified stage V gametocytes in 384-well plates, per cent inhibition versus DMSO. Conditions: 48 h, 5 µM; inhibitor.
As for `COc1ccc2nccc([C@@H](O)CN3CCC(NC(=O)c4ccc(Oc5ccccc5)cc4)CC3)c2c1` [TCMDC-141028], the “% Inhibition” value is -18.23%.

For the compound `S=C(NCCN1CCOCC1)Nc1ccccc1` [TCMDC-123845], the “% Inhibition” value is recorded as -18.32%. For `CCN(CC)CCN(Cc1ccc(-c2ccc(C(F)(F)F)cc2)cc1)C(=O)Cn1c(CCc2ccc(F)cc2)nc(=O)c2ccccc21` [TCMDC-140943] the value was 79.23%; for `O=C(Cc1cc(=O)oc2cc(O)ccc12)N1CCC(CN2CCC(c3c[nH]c4ccccc34)CC2)CC1` [TCMDC-139881], 9.393%; for `CN1CCN(c2ccnc3ccc(NC(=O)Cc4ccc5ccccc5c4)cc23)CC1` [TCMDC-139351], 4.671%. For `COc1ccccc1C1CN(Cc2coc3ccccc3c2=O)Cc2ccccc2O1` (stereo not drawn) [TCMDC-124669] the value was 4.679%.

Consider `Cc1cc2nc(-c3ccc(OCC(=O)NCc4cccc(C(F)(F)F)c4)cc3)[nH]c2cc1C` [TCMDC-140439], for which the “% Inhibition” value stood at -1.946%. For `O=C(NCC1CCN(CC2CCCCC2)C1)c1cc(-c2cccc(Cl)c2)cs1` (stereo not drawn) [TCMDC-134423] the value was 42.83%. For `Cc1cc(N(CCO)CCCN2CCCCC2)nc(Nc2ccc(Cl)cc2)n1` [TCMDC-137444] the value was 33.27%; for `COc1ccccc1NC(=O)Nc1cccc(-c2cccc(-c3nc4ccc(C(F)(F)F)cc4[nH]3)c2)c1` [TCMDC-133205], 10.02%; for `O=C(NC1CCC(CN2CCC(c3c[nH]c4ccccc34)CC2)CC1)c1cc2ccccc2o1` (stereo not drawn) [TCMDC-139764], 94.95%. Under `Cc1nnsc1C(=O)Nc1cccc(-c2cccc(-c3nc4ccc(F)cc4[nH]3)c2)c1` [TCMDC-137081] stands 77.92%. On to `O=C(NC(=O)c1ccccc1)NC1CCN(c2ccnc3cc(Cl)ccc23)C1` (stereo not drawn) [TCMDC-133403], for which the “% Inhibition” value is reported as -14.2%. Turning to `CN1CCN(Cc2cccc(Nc3nccc(Nc4ccc(Oc5ccccc5)cc4)n3)c2)CC1` [TCMDC-138614], the “% Inhibition” value is reported as -13.87%. With `COc1cc(OC)c2c(c1Cl)O[C@]1(C2=O)C(=O)C(Cc2ccccc2)(Cc2ccccc2)C(=O)C[C@H]1C` [TCMDC-131804], the “% Inhibition” value is listed as 9.09%.

With `CCN1CCC(N(Cc2ccc(-c3ccc(C(F)(F)F)cc3)cc2)C(=O)Cn2c(CCc3cccc(F)c3F)cc(=O)c3cn(C)nc32)CC1` [TCMDC-141156], the “% Inhibition” value is 59.01%.

For `CN1C2CCC1c1cc(NC(=O)c3cc(-c4ccc(Cl)cc4)cs3)ccc12` (stereo not drawn) [TCMDC-134192], the “% Inhibition” value was -60.68%. For `CCCN1CCC(c2c[nH]c3ccc(NC(=O)Nc4cccc(Cl)c4Cl)cc23)CC1` [TCMDC-139182] the value was -83.82%; for `CN(C)C(C)(C)CN(Cc1ccc(-c2ccc(C(F)(F)F)cc2)cc1)C(=O)Cn1c(CCc2cccc(F)c2F)nc(=O)c2ccccc21` [TCMDC-141050], 88.12%. For `CC(C)CN1CCC(COc2ccc3ncn(-c4cc(O[C@H](C)c5ccccc5C(F)(F)F)c(C(N)=O)s4)c3c2)CC1` [TCMDC-135856] the value was 86.18%; for `O=[N+]([O-])c1ccc(CNCCCCCCNCc2ccc([N+](=O)[O-])c3ccccc23)c2ccccc12` [TCMDC-137830], 10.64%; for `CN1CCN(CCCN(Cc2csc(-c3ccc(CNCc4ccccc4)cc3)n2)S(=O)(=O)c2ccc(F)cc2)CC1` [TCMDC-141601], 76.11%.

Take `COc1cccc(-c2ccc(C(=O)NCC3CCCN(Cc4cccc(C(F)(F)F)c4)C3)s2)c1` (stereo not drawn) [TCMDC-134361]: the “% Inhibition” value is given as 72.66%. For `COC(=O)COc1cc(C(=O)NCCCCN2CCC(c3ccc4c(c3OC)CCCC4)CC2)ccc1-c1ccc(Cl)cc1` [TCMDC-134372] the value was 38.74%; for `Cc1cccc2[nH]c(-c3ccc(-c4ccc(NC(=O)NCc5cccc(F)c5)cc4)cc3)nc12` [TCMDC-133294], -5.117%. For `Fc1cccc(Nc2nc(NCc3ccc(Cl)c(Cl)c3)nc(Nc3cccc(F)c3)n2)c1` [TCMDC-135139] the value was 55.91%; for `O=C(NCc1ccc(C(=O)N2CCC(N3CCCCC3)CC2)cc1)c1cc(-c2cccc(C(F)(F)F)c2)ccc1O` [TCMDC-139090], -1.594%; for `CC[C@H]1CN2CC[C@@H]1C[C@H]2[C@H](O)c1cc(N2CCC(O)CC2)nc2ccc(OC)cc12` [TCMDC-141415], 17.87%. In the case of `O=C(NCCCN1CCOCC1)c1csc(Nc2ccc(Cl)c(Cl)c2)n1` [TCMDC-123719], the “% Inhibition” value amounted to -63.94%.

For `CC1(C)CCCN(C(=O)c2cccc(-n3nc(-c4ccc(Cl)cc4)cc3N)c2)C1` [TCMDC-134042], the “% Inhibition” value is -38.1%. Under `Cc1cc(N(C)C)nc(Nc2ccc(NC(=O)C(C)Oc3ccccc3)cc2)n1` (stereo not drawn) [TCMDC-124974] stands 7.49%; under `O=C(Nc1ccc(I)cc1)Nc1ccc(Cn2ncc(N3CCCNCC3)c(Cl)c2=O)cc1` [TCMDC-133322], -17.85%; under `N#Cc1ccc2c(c1)CN(C1CCC(NC(=O)/C=C/c3cc(C(F)(F)F)cc(C(F)(F)F)c3)CC1)CCC2` (stereo not drawn) [TCMDC-133502], -43.57%. Under `CC(CN1CCN(C)CC1)C(=O)Nc1ccc(-c2ccc(-c3nc4ccc(C(F)(F)F)cc4[nH]3)cc2)cc1` (stereo not drawn) [TCMDC-137153] stands -5.664%; under `COc1ccc(C2CCN(CCCNC(=O)c3ccc(NC(=O)c4ccc(Cl)cc4)cc3)CC2)c(OC)c1` [TCMDC-138288], 4.031%; under `COc1ccc(NC(=O)N2CCc3ccc(OCCN(C(C)C)C(C)C)cc32)cc1C(F)(F)F` [TCMDC-140253], -24.24%. For `Cc1cccc2[nH]c(-c3cccc(-c4cccc(NC(=O)Nc5ccc(F)c(F)c5F)c4)c3)nc12` [TCMDC-133227] the value was -33.06%.

Turning to `OC[C@H]1CCCN1CC#Cc1cc2c(Nc3ccc(OCc4cccc(F)c4)c(Cl)c3)ncnc2s1` [TCMDC-138787], the “% Inhibition” value is given as -22.43%. For `Cc1cc(-c2nc3ccc(C(=N)N)cc3[nH]2)c(C)cc1-c1nc2ccc(C(=N)N)cc2[nH]1` [TCMDC-137798] the value was 92.7%. Under `CC(=O)Nc1ccc(CN2CCC(NC(=O)c3cc(-c4ccc(N(C)C)cc4)cs3)C2)cc1` (stereo not drawn) [TCMDC-134477] stands 92.99%; under `CCC(Cc1ccccc1)c1cc(O)c(Cc2ccc(-c3ccccc3)cc2)c(=O)o1` (stereo not drawn) [TCMDC-140730], -3.123%; under `COc1ccccc1C1CC(c2ccc(C)cc2)=NN1C(=O)c1ccccc1` (stereo not drawn) [TCMDC-123887], 21.23%. On to `CCNc1cc(C(=O)N[C@@H](Cc2ccccc2)[C@H](O)CNCC(C)C)cc(N2CCCC2=O)c1` [TCMDC-138888], for which the “% Inhibition” value is listed as 11.22%. For `CCOc1cc(Br)c(C(C)NC(=O)c2cccc(OC)c2)cc1OCC` (stereo not drawn) [TCMDC-123742] the value was 47.1%; for `O=C(NOCc1ccccc1)c1cc(Cl)ccc1O` [TCMDC-131603], 3.846%. For `CN(CCCCNC(=O)/C=C/c1ccccc1)C1CC2(CCN(C(=O)OC(C)(C)C)CC2)c2ccccc21` (stereo not drawn) [TCMDC-132882] the value was -12.8%. For `CN(Cc1cnc2nc(N)nc(N)c2n1)c1ccc(C(=O)N[C@@H](CCC(=O)O)C(=O)O)cc1` [TCMDC-125858] the value was -8.966%; for `Cn1nc(-c2ccc(S(=O)(=O)N3CCC(CCN4CCC(c5c[nH]c6ccccc56)CC4)CC3)s2)cc1C(F)(F)F` [TCMDC-140168], 106.2%. On to `NC1CCCN(Cc2cccc(-c3cccc(-c4nc5ccccc5[nH]4)c3)c2)C1` (stereo not drawn) [TCMDC-133877], for which the “% Inhibition” value is 56.31%.

With `Cc1ccc2nc(C)cc(N/N=C/c3cccc([N+](=O)[O-])c3)c2c1` [TCMDC-142069], the “% Inhibition” value is listed as 66.26%. On to `NC1CCCN(Cc2cccc(-c3ccc(-c4nc5ccc(C(F)(F)F)cc5[nH]4)cc3)c2)C1` (stereo not drawn) [TCMDC-133839], for which the “% Inhibition” value was 50.43%.

In the case of `CC(=O)Nc1cccc(CNCc2ccc(-c3cnc(N4CCCC(c5ccccc5)C4)nc3)cc2)c1` (stereo not drawn) [TCMDC-133723], the “% Inhibition” value is on record as -4.34%. As for `Cc1ccc(CNC(=O)[C@H](CCCN)Nc2nc(NCC3CCCCC3)ncc2C)cc1` [TCMDC-134754], the “% Inhibition” value is given as 82.69%. For `CN1CCN(CCCN(Cc2csc(-c3ccc(CNCc4ccccc4)cc3)n2)C(=O)c2cc(F)cc(F)c2)CC1` [TCMDC-141812] the value was 50.04%; for `Ic1cc(CNC2CCCCC2)ccc1OCc1cccc(COc2ccc(CNC3CCCCC3)cc2I)c1` [TCMDC-137261], 115.7%. For `O=C(Nc1cc(F)cc(F)c1)N[C@H]1CCN(CCCCCNC(=O)C2CC2c2ccc(Cl)c(Cl)c2)C1` (stereo partly drawn) [TCMDC-136263] the value was 23.53%; for `CC(C)(C)c1ccc(NC(=O)Nc2ccc(Cn3ncc(N4CCCNCC4)c(Cl)c3=O)cc2)cc1` [TCMDC-133314], -23.28%; for `COc1ccc(Cl)cc1N1CCN(CCCNC(=O)c2ccc(-c3nc4cc(Cl)c(C)cc4[nH]3)s2)CC1` [TCMDC-140032], 3.429%.

Consider `Cc1cc(N[C@@H](CC(C)C)C(=O)NC2CCCC2)nc(NCCc2ccc(F)cc2)n1` [TCMDC-134791], for which the “% Inhibition” value worked out at 99.38%.

With `CO/C(=C\C=C\c1cc2cc(Cl)c(Cl)cc2[nH]1)C(=O)NCCCN1CCN(c2ccc(OC)cc2)CC1` [TCMDC-139175], the “% Inhibition” value is -57.04%. Under `COc1ccc(NC(=O)Nc2cccc(-c3cccc(-c4nc5ccc(F)cc5[nH]4)c3)c2)cc1` [TCMDC-133249] stands -8.23%; under `COc1cc(OCCCN(C)Cc2ccc(OC)c(OC)c2)ccc1NC(=O)c1cccc2c(=O)c3cccc(F)c3[nH]c12` [TCMDC-131853], 16.5%; under `CCn1c2c(c(=N)c3ccccc31)CCC2` [TCMDC-125756], -4.824%. For the compound `CN(CCCCCNC(=O)/C=C/c1ccc(Cl)c(Cl)c1)CCCCc1c[nH]c2ccccc12` [TCMDC-139328], the “% Inhibition” value is -28.14%. For `N=C(N)CCN(Cc1ccccc1)c1ccc(Cl)cc1` [TCMDC-131835] the value was 9.979%; for `COc1ccc(C2C(C(=O)OC3CCCCC3)=C(C)NC3=C2C(=O)CCC3)cc1Br` (stereo not drawn) [TCMDC-125070], -15.5%.
